Most compounds without a hit are left out; they make up all but 32% or so of the library.
CYP2C9 inh: blocks human cytochrome P450 2C9; inhibition, % at 5 µM; AID 777; actives 20% (n = 96,000); CYP2C9 Supersomes, luciferin-H conversion, luminescence;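 active means blocking of liver enzyme CYP2C9 beyond about 50% at 5 µM, limit read from the data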
PostGolgi ctrl: yeast control strain growth, post-Golgi counter-screen. efflux-deficient yeast background strain, growth absorbance A615, 16 h. actives 5% (n = 98,000). inhibition, % at 10 µM
PostGolgi yeast: growth inhibition of a yeast mutant, post-Golgi transport screen | post-Golgi transport phenotypic cell assay | actives 0.9% (n = 98,000) | inhibition, % at 10 µM;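 further: yeast cells grown in 1536-well plates; yeast grown about 18 h at 30C before absorbance read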
CYP2C19 inhib: inhibitors of human CYP2C19. P33261. actives 21% (n = 96,000). CYP2C19 Supersomes, luciferin-H EGE luminescence, 30 min. AID 778. inhibition, % at 5 µM;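 active means CYP2C19 inhibition above a set limit at 5 µM in the primary screen, cut at about 50% in these data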
Target sequence (P33261 whole entry, looked up): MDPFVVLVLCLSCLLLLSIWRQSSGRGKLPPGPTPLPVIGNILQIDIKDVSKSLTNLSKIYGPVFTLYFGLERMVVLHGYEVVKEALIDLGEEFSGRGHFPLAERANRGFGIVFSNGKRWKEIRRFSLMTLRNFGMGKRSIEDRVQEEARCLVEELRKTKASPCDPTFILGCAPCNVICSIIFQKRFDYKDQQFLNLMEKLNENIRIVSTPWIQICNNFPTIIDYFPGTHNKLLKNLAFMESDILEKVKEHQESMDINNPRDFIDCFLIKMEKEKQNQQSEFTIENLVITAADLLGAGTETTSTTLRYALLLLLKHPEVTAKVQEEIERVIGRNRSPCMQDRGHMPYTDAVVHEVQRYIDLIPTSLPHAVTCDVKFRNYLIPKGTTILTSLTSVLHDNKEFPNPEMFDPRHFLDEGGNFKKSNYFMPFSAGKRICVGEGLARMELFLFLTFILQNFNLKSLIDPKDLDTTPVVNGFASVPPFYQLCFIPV
CYP2C19 act: cytochrome P450 2C19 (human) activation; P33261; recombinant CYP2C19, luciferin-H EGE luminescence; stronger effect = higher value; 0 = fully inhibited enzyme, 1 = untreated enzyme; activation factor at 5 µM; 96,000 tested, under 10 active; AID 1025;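 active means activation factor of at least 2 at 5 µM in the primary screen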
CYP2C9 activ: CYP2C9 (human) activation. P11712. recombinant CYP2C9, luciferin-H conversion, luminescence; stronger effect = higher value; factor 1 = untreated enzyme, 0 = blocked. activation factor at 5 µM. actives 1.4% (n = 96,000). AID 1024;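 active means activation factor of 2 or more for CYP2C9 at a 5 µM dose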
Of the large screens only hits and unclear results are named; the others gave an inactive call. Unless noted, no stated cut-off is given here; in the data, active means inhibition above about 30%; inactive means the rest.

O=c1[nH]cnc2scc(-c3ccc(-c4ccccc4)cc3)c12	none
C=CCn1c2ccccc2c2nnc(SCC(=O)Nc3cc(C)on3)nc21	CYP2C9 inh 55
Cc1sc2ncnc(NCCCn3ccnc3)c2c1C	CYP2C9 inh 90, CYP2C19 inhib 92
CCCCNC(=O)CS(=O)Cc1nc(-c2ccc(C)cc2)oc1C (centres undefined)	none
CCOC(=O)Cc1csc(NC(NC(=O)CC)(C(F)(F)F)C(F)(F)F)n1	none
CC(C)(C)c1nn(-c2ccccc2)c2[nH]c(=O)c(CNCc3ccc4c(c3)OCO4)cc12	none
COc1cccc(C2=NOC(C(=O)Nc3ccccc3SC)C2)c1 (centres undefined)	CYP2C19 inhib 63, CYP2C9 activ 2.5
Cc1c(-c2ccc(F)cc2)nc(N)c(C#N)c1-c1cccs1	none
CC(C)Oc1ccc(C(=O)O)c(C(=O)O)c1	none
CSc1nnc(NC(=O)c2cc3ccccc3oc2=O)s1	none
CC1(C)C2CCC1(CS(=O)(=O)N1CCOCC1)C(=O)C2 (centres undefined)	none
CCOC(=O)c1[nH]c(C)c(/C(O)=C2\C(=O)C(=O)N(CCCN(C)C)C2c2cccnc2)c1C (centres undefined)	none
Cc1nn(C(C)C(=O)N2CCc3ccccc32)c(C)c1[N+](=O)[O-] (centres undefined)	CYP2C9 inh 68, CYP2C19 inhib 55
Cc1c(CCO)c(=O)n(-c2ccccc2)n1S(=O)(=O)c1ccc(Cl)cc1	CYP2C19 inhib 70
c1ccc(Oc2cccc(CN3CCCCC3)c2)cc1	CYP2C19 inhib 50
Cc1ccc(-n2c(SCC(=O)NCc3cccs3)nnc2-c2ccoc2C)cc1	CYP2C9 inh 78, CYP2C19 inhib 93
O=C(CC(c1ccco1)C1CCCCC1=O)c1ccco1 (centres undefined)	CYP2C9 inh 55.4, CYP2C19 inhib 52.9
CCOc1ccccc1C1C(C#N)=C(N)Nc2onc(-c3ccccc3)c21 (centres undefined)	none
COc1ccc2[nH]c(=O)c(CN(Cc3ccccc3OC)Cc3nnnn3CC3CCCO3)cc2c1 (centres undefined)	CYP2C19 inhib 70
CC1Cc2nc(SCC(=O)Nc3ccc4c(c3)OCO4)n(CCc3ccccc3)c(=O)c2S1 (centres undefined)	CYP2C9 inh 84.8
Cn1c(/C(C#N)=C(\O)c2ccc(S(=O)(=O)N3CCCCC3)cc2)nc2ccccc21	none
CCn1c(C)nc2cc(-c3nc4n(n3)Cc3ccccc3-4)ccc21	CYP2C19 inhib 84
CCN(CC)CCOC(=O)c1ccc2c(c1)OCCO2	none
c1cnc(NC2CCCCCC2)nc1	none
Cn1c(=O)c(=O)n(C)c2cc(S(=O)(=O)N3CCN(C4CCCCC4)CC3)ccc21	CYP2C9 activ 2.5
CCOC(=O)N1CCN(C(=O)c2cccc(-n3c(=S)[nH]c4cc(Cl)ccc4c3=O)c2)CC1	none
Clc1ccc(-c2n[nH]c3c2CCC3)c(Cl)c1	PostGolgi ctrl 47.4, PostGolgi yeast 107.0
CCOC(=O)c1sc(-c2ccc(OC)cc2)cc1N	CYP2C9 inh 68, CYP2C19 inhib 65
O=C(Nc1ccc(N2CCOCC2)c(Cl)c1)c1c(F)c(F)c(F)c(F)c1F	none
CCOc1ccccc1-n1c(SCC(=O)NC(C)CC)nnc1-c1ccoc1C (centres undefined)	none
CCOC(=O)CCN(Cc1cccs1)S(=O)(=O)c1ccc(Cl)cc1	CYP2C19 inhib 68
CCOc1ccc(S(=O)(=O)N2CCCC2)cc1	none
CCCc1nnc(SCCSc2nnc(CCC)n2N)n1N	none
CCOC(=O)c1ccc(S(=O)(=O)N2CCN(CC(=O)NC(=O)NC3CCCCC3)CC2)cc1	CYP2C9 inh 60
COc1ccnc(Oc2ccc(C)cc2C)c1C#N	none
CC(C)(C)n1nnnc1C(c1ccc(C#N)cc1)N1CCCC2(CCCCC2)C1 (centres undefined)	none
COc1cc(CN2CCN(S(=O)(=O)c3ccc(F)cc3)CC2)cc(OC)c1OC	CYP2C19 inhib 84.2
CCOc1ccc2nc(N3CCC(C(=O)N4CCN(c5ccccn5)CC4)CC3)sc2c1	PostGolgi ctrl 42.7
CN1CCN(CC(=O)N2CCn3c4c(c5cc(C6CCCCC6)ccc53)CCCC42)CC1 (centres undefined)	PostGolgi ctrl 86.5, PostGolgi yeast 53.2
Cc1cc(C(=O)c2ccccc2)nc2ccccc12	CYP2C19 inhib 68, CYP2C9 activ 3.2
CCOC(=O)C1CN(S(=O)(=O)c2ccc(OC)cc2)c2cc(CC(=O)OC)ccc2O1 (centres undefined)	CYP2C19 inhib 93
CCN(CC(=O)NC)S(=O)(=O)c1ccc(Br)cc1	CYP2C19 inhib 52
Cc1ccc(S(=O)(=O)N(C)c2ccc(OCC(=O)NCc3ccco3)cc2)cc1	CYP2C9 inh 93
CCOC(=O)CC(=O)Nc1nc2ccccc2s1	none
CCOC(=O)c1cnc2c(C#N)c(C)nn2c1-c1ccccc1	PostGolgi ctrl 32, CYP2C19 inhib 95
CC(=O)N1CCc2cc(S(=O)(=O)NCCCN3CCN(Cc4ccccc4)CC3)ccc21	CYP2C19 inhib 52.5
COc1cccc(NS(=O)(=O)c2ccc3c(c2)CCCN3C(C)=O)c1	CYP2C9 inh 56, CYP2C19 inhib 96
COc1cc2cc(CN(Cc3nnnn3Cc3ccccc3)CC3CCCO3)c(=O)[nH]c2cc1OC (centres undefined)	CYP2C9 inh 68, CYP2C19 inhib 98
C=CCn1c(=O)/c(=C/c2cc(OC)c(OC)c(OC)c2)s/c1=C(/C#N)c1nc2ccccc2n1C	none
O=C(Cc1ccccc1)NC(=S)Nc1cccc(C(F)(F)F)c1	none
O=C1c2ccccc2C(Nc2ccc(F)c(Cl)c2)N1c1ccccn1 (centres undefined)	none
CN1c2ccsc2C(O)=C(C(=O)Nc2ccccc2)S1(=O)=O	CYP2C9 inh 72.6
CCCOc1ccc(OCCNC2CCCC2)cc1	none
COc1cc(C(=S)N2CCCCC2)ccc1OCC(=O)N1CCCC1	none
N/C(Cc1cccs1)=N\OC(=O)COc1ccc(Cl)cc1Cl	none
COc1ccc(OC)c(NC(=O)C2C3CC4OC(=O)C2C4C3)c1 (centres undefined)	none (no result: CYP2C9 inh, CYP2C19 inhib, CYP2C19 act, CYP2C9 activ)
CCOc1cccc(C(=O)Nc2nnc(-c3ccco3)s2)c1	CYP2C9 activ 2.1
Cc1csc(-c2cnn(-c3ccccc3)c2NC(=O)c2ccc(C(F)(F)F)cc2)n1	PostGolgi ctrl 44.4
O=C(NCCOC(=O)c1cccs1)c1cccnc1	CYP2C19 inhib 61
Cc1ccc(S(=O)(=O)N2CCN(c3ncnc4c3cnn4-c3ccccc3)CC2)cc1	none
Cc1ccc(-c2cc(C(=O)Nc3c(C#N)cnn3C)no2)cc1	CYP2C9 inh 56
CCc1cc(C(=O)OC)c(NC(=O)C2CC(=O)NN2Cc2ccccc2)s1 (centres undefined)	none
Cc1ccc2c(n1)sc1c(N)ncnc12	none
CC(=O)Nc1ccc(S(=O)(=O)N2CCN(C(=O)N3CCCCCC3)CC2)cc1	CYP2C9 inh 51.3
CN(CC(=O)NCc1ccc2c(c1)OCO2)S(=O)(=O)c1ccc(Br)s1	CYP2C9 inh 89.2, CYP2C19 inhib 69.8
O=C(CC1OC(=O)c2ccccc21)c1ccco1 (centres undefined)	none
CCOC(=O)CCc1c(C)c2c(C)nn(-c3ccccc3)c2[nH]c1=O	none (no result: CYP2C9 inh, CYP2C19 inhib, CYP2C19 act, CYP2C9 activ)
COc1ccccc1N1CCN(C(CNC(=O)c2ccc3c(c2)OCO3)c2cccnc2)CC1 (centres undefined)	none
O=C(Cc1ccc(Br)cc1)N1CCCCCC1	CYP2C19 inhib 53
COc1cc(CNc2ccccc2SC)cc(OC)c1OC	CYP2C9 inh 89.4, CYP2C19 inhib 94.7
CCCCNC(=O)NS(=O)(=O)c1ccc(NS(=O)(=O)c2ccccc2)cc1	CYP2C9 inh 55
